Hits are enriched below; roughly 1.3% of the tested compounds scored in any of these assays.
Sa ugtP lethal: growth inhibition of ugtP-null S. aureus, primary screen, RN4220 ugtP deletion, OD600; 16 h; growth inhibition, % (test concentration not listed); 330,000 compounds, 0.54% hits; in the data active = growth inhibition above about 68%
TcdB GH inh: TcdB glycohydrolase inhibitors, primary screen, biochemical, single point, plate reader; 350,000 compounds, 0.24% hits; TcdB glycohydrolase enzymatic assay; Toxin B (Clostridioides difficile), P18177; inhibition, % at 9.99 µM; in the data active = inhibition above about 10%
Mtb hypoxia inh: PubChem AID 1159583 | 300,000 compounds, 0.1% hits | M. tuberculosis hypoxia-regulated fluorescent reporter, fluorescence | fluorescence inhibition, % (concentration not given with the values); in the data active = fluorescence inhibition mostly above about 23%, no sharp cut-off; inactive = mostly below about 17%
MazF activator: activators of E. coli MazEF toxin-antitoxin RNase, primary screen, biochemical, fluorescence, uHTS | FAM/BHQ RNA-DNA oligo cleavage fluorescence, 5 h | activation, % at 20 µM | 350,000 compounds, 0.32% hits | AID 504720, 2011; in the data active = activation above about 50%
RN4220 kill: growth inhibition of S. aureus RN4220, primary screen, OD600; 16 h; inhibition, % (test concentration not listed); 330,000 compounds, 0.33% hits; AID 1259311, 2017; in the data active = inhibition above about 85%
PfHsp40 rescue: rescue of yeast from PfHsp40 toxicity, primary screen, S. cerevisiae, ATP luminescence; S. cerevisiae expressing PfHsp40, growth rescue; growth rescue, % at 12.5 µM; 340,000 compounds, 0.68% hits; in the data active = growth rescue above about 28%, passing the limit was not always enough;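 note: yeast W303a lacking pdr1 and pdr3 grown in galactose medium; growth measured after three days at 30 °C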
Of the large screens only hits and unclear results are named; the others gave an inactive call; ! = not active in a repeat.

O=C(NC(=S)Nc1ccccc1N1CCCC1)c1ccc(F)cc1	none (no result: TcdB GH inh)
Oc1ccc(NC(=S)Nc2ccccc2)cc1	TcdB GH inh 10.6!
CC(Sc1ccccc1)C(=O)NN=Cc1ccccc1 (configuration not stated)	none (no result: TcdB GH inh, MazF activator, PfHsp40 rescue)
O=S1(=O)C=C(Sc2nc3ccccc3s2)c2ccccc21	Sa ugtP lethal 91 (not shown: TcdB GH inh, Mtb hypoxia inh, PfHsp40 rescue)
O=C(/C=C/c1ccccc1[N+](=O)[O-])c1ccccc1Br	PfHsp40 rescue 60 (not shown: Mtb hypoxia inh)
Cc1cccc(N2C(=O)N3C4c5ccccc5OCC4C(c4ccccc4)[C@]3(C)C2=O)c1 (some centres not stated)	none (no result: TcdB GH inh, MazF activator, PfHsp40 rescue)
CC(=O)Nc1cccc(C(C)=NNC(=O)c2cccs2)c1	none (no result: TcdB GH inh, MazF activator, PfHsp40 rescue)
CCc1ccccc1NS(=O)(=O)c1ccc(SC)cc1	Sa ugtP lethal 89.1, RN4220 kill 94.8 (no result: TcdB GH inh)
Cc1ccsc1C=NNC(=O)c1ccc2c(c1)OCCO2	none (no result: TcdB GH inh, MazF activator, PfHsp40 rescue)
COCc1nnc(NS(=O)(=O)c2ccc([N+](=O)[O-])cc2)s1	Mtb hypoxia inh 65 (no result: TcdB GH inh)
Cc1ccc(C2=CC(c3ccc(N(C)C)cc3)n3nnnc3N2)cc1 (configuration not stated)	MazF activator 64
CC(C)NC(=O)CSc1nccc(-c2cccs2)n1	none
C=CCN1C(=O)/C(=C2/Sc3ccccc3N2CC)SC1=S	MazF activator 161.8
Nc1ccc(-c2nc3cc(N)ccc3o2)cc1	none
CN(C)c1ccc(/C=C(/NC(=O)c2ccccc2)C(=O)N2CCCC2)cc1	MazF activator 59.5
O=S1(=O)Nc2c(ccc3cccnc23)-c2ccccc21	Sa ugtP lethal 98, RN4220 kill 98 (not shown: TcdB GH inh, Mtb hypoxia inh)
COc1ccc(-n2c(-c3ccccc3)cc3c2CCCC3=O)cc1	PfHsp40 rescue 133.6
CCC(Oc1ccccc1)C(=O)NC1C(=O)N2C1SC(C)(C)C2C(=O)O (configuration not stated)	none (no result: Sa ugtP lethal, Mtb hypoxia inh, RN4220 kill)
CN(C)C(=O)c1cccc(-c2ccc([C@@H]3[C@H](CO)N4C(=O)CN(C(=O)C5CCCC5)C[C@@H]34)cc2)c1	none (no result: Sa ugtP lethal, Mtb hypoxia inh, MazF activator, RN4220 kill, PfHsp40 rescue)
COc1ccc(C2=CC(c3ccc(F)cc3)n3nnnc3N2)cc1 (configuration not stated)	none (no result: TcdB GH inh)
CCN(N=C/C=C/c1ccccc1)c1cc(=O)n(C)c(=O)[nH]1	none (no result: TcdB GH inh, MazF activator, PfHsp40 rescue)
CN(C)c1ccc(C(=O)OCC#CCSc2nnc(-c3cccc4ccccc34)o2)cc1	TcdB GH inh 14
CC(C)(C)C(=O)NC(=S)NNC(=O)c1sc2ccccc2c1Cl	Sa ugtP lethal 97, RN4220 kill 94, PfHsp40 rescue inconclusive (no result: TcdB GH inh)
CC1CN=C(Nc2ccccc2)N1CCc1ccc(F)cc1 (configuration not stated)	none (no result: TcdB GH inh, MazF activator, PfHsp40 rescue)
Fc1cccc(Cl)c1Cn1nnc(-c2ccc(N3CCOCC3)cc2)n1	none (no result: TcdB GH inh)
CC(=O)Nc1ccc(-c2csc(NNC(=O)c3ccccc3)n2)cc1	none
COc1ccc(C(=O)Nc2cccc(/C=C(\CCC(=O)O)c3nc4ccccc4s3)c2)cc1	none
O=[N+]([O-])c1ccc(O)c(/C=N/NC(=S)Nc2ccc(Cl)cc2Cl)c1	none (no result: Sa ugtP lethal, Mtb hypoxia inh, RN4220 kill)
Nc1ncc(S(=O)(=O)c2ccc([N+](=O)[O-])cc2)s1	Sa ugtP lethal 96, TcdB GH inh 11, RN4220 kill 98
O=C(N/C=N/OCc1ccc(Cl)cc1Cl)NOCc1c(Cl)cccc1Cl	MazF activator 80 (no result: Sa ugtP lethal, TcdB GH inh, Mtb hypoxia inh, RN4220 kill)
CC(=O)Nc1ccc(-c2csc(N/N=C(/C)c3ccccc3)n2)cc1	PfHsp40 rescue 90 (no result: Sa ugtP lethal, Mtb hypoxia inh, RN4220 kill)
COCC#Cc1cnc2c(c1)C(=O)N([C@@H](C)CO)C[C@H](C)[C@H](CN(C)C(=O)c1ccc(F)cc1)O2	none (no result: Sa ugtP lethal, Mtb hypoxia inh, MazF activator, RN4220 kill, PfHsp40 rescue)
O=C(COC(=O)c1ccc(Cl)nc1)Nc1cc(S(=O)(=O)N2CCCCC2)ccc1Cl	PfHsp40 rescue 173

Bioassay records (PubChem)
